Where “and” joins values, the source holds several entries; their conditions need not be identical. Equal values may be shown once. Screen size: about 5,500 compounds; about 2,000 (36%) were called active. Roughly 18% stayed inconclusive and do not appear here. Rule as the data show it: active = normalized growth mostly below about 0.91 (no sharp cut-off); inconclusive = no clear call, values can overlap the other calls; inactive = mostly above about 0.92. The list shows a part of the results.
Experiment: chemical genetic growth profiling, strain panel (AID 1159580);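 also: tested at 20 µM; growth read once vehicle control cultures reached saturation at 30 °C; 1 = growth at the plate median or of vehicle wells; lower values mean less growth of the strain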
Conditions: S. cerevisiae deletion strains, growth OD

Measured: normalized growth

CCCCC(=O)N(Cc1ccc(-c2ccccc2-c2nn[nH]n2)cc1)[C@H](C(=O)O)C(C)C
inactive: locus YAL013W, strain DEP1, stronger effect = lower value 0.992 | locus YAL021C, strain ccr4, stronger effect = lower value 0.974 | locus YAL026C, strain drs2, stronger effect = lower value 0.982 | locus YAL030W, strain snc1, stronger effect = lower value 0.993 | locus YBL061C, strain skt5, stronger effect = lower value 0.994 | locus YBR009C, strain hhf1, stronger effect = lower value 0.986 | locus YBR021W, strain FUR4, stronger effect = lower value 0.993 | locus YBR023C, strain chs3, stronger effect = lower value 1 | locus YBR171W, strain sec66, stronger effect = lower value 0.986 | locus YBR229C, strain ROT2, stronger effect = lower value 1 | locus YBR231C, strain swc5, stronger effect = lower value 1.01 | locus YBR279W, strain paf1, stronger effect = lower value 1 | locus YCL011C, strain gbp2, stronger effect = lower value 0.981 | locus YCL016C, strain dcc1, stronger effect = lower value 0.98 | locus YCL029C, strain bik1, stronger effect = lower value 0.962 | locus YCL061C, strain MRC1, stronger effect = lower value 0.971 | locus YCL069W, strain vba3, stronger effect = lower value 0.99 | locus YCR088W, strain abp1, stronger effect = lower value 0.99 | locus YDL005C, strain med2, stronger effect = lower value 1 | locus YDL035C, strain GPR1, stronger effect = lower value 0.987 | locus YDL040C, strain nat1, stronger effect = lower value 0.992 | locus YDL074C, strain BRE1, stronger effect = lower value 1 | locus YDL101C, strain DUN1, stronger effect = lower value 0.988 | locus YDL134C, strain PPH21, stronger effect = lower value 1.01 | locus YDL185W, strain tfp1, stronger effect = lower value 0.932 | locus YDL192W, strain arf1, stronger effect = lower value 0.972 | locus YDR001C, strain nth1, stronger effect = lower value 0.974 | locus YDR069C, strain doa4, stronger effect = lower value 0.993 | locus YDR101C, strain arx1, stronger effect = lower value 0.995 | locus YDR137W, strain rgp1, stronger effect = lower value 0.969 | locus YDR150W, strain NUM1, stronger effect = lower value 0.972 | locus YDR159W, strain sac3, stronger effect = lower value 0.946 | locus YDR162C, strain NBP2, stronger effect = lower value 0.982 | locus YDR195W, strain ref2 1 | locus YDR297W, strain sur2, stronger effect = lower value 0.994 | locus YDR318W, strain mcm21, stronger effect = lower value 0.979 | locus YDR334W, strain swr1, stronger effect = lower value 0.987 | locus YDR335W, strain msn5, stronger effect = lower value 0.994 | locus YDR388W, stronger effect = lower value 0.989 | locus YDR392W, strain spt3, stronger effect = lower value 0.979 | locus YDR502C, strain sam2, stronger effect = lower value 0.98 | locus YEL003W, strain gim4, stronger effect = lower value 0.968 | locus YEL037C, strain rad23, stronger effect = lower value 0.987 | locus YEL061C, strain CIN8 (second series), stronger effect = lower value 0.976 | locus YEL061C, strain CIN8, stronger effect = lower value 0.985 | locus YER015W, strain faa2, stronger effect = lower value 1.01 | locus YER016W, strain bim1, stronger effect = lower value 0.999 | locus YER110C, stronger effect = lower value 0.973 | locus YER111C, strain swi4, stronger effect = lower value 0.986 | locus YER155C, strain BEM2 (second series), stronger effect = lower value 1.03 | locus YER155C, strain BEM2, stronger effect = lower value 0.994 | locus YER167W, strain BCK2, stronger effect = lower value 0.954 | locus YFR010W, strain ubp6, stronger effect = lower value 0.995 | locus YGL078C, strain dbp3, stronger effect = lower value 0.97 | locus YGL086W, strain mad1, stronger effect = lower value 0.971 | locus YGL167C, strain pmr1, stronger effect = lower value 0.999 | locus YGL173C, strain kem1, stronger effect = lower value 1 | locus YGL227W, strain vid30, stronger effect = lower value 0.985 | locus YGL240W, strain doc1, stronger effect = lower value 1.01 | locus YGL248W, strain PDE1, stronger effect = lower value 0.991 | locus YGL253W, strain hxk2, stronger effect = lower value 0.986 | locus YGR078C, strain PAC10, stronger effect = lower value 0.988 | locus YGR135W, strain pre9, stronger effect = lower value 0.982 | locus YGR229C, strain SMI1, stronger effect = lower value 0.969 | locus YGR252W, strain gcn5, stronger effect = lower value 1.1 | locus YHR013C, strain ard1, stronger effect = lower value 1 | locus YHR027C, strain rpn1, stronger effect = lower value 0.994 | locus YHR030C, strain SLT2, stronger effect = lower value 0.984 and 0.959 | locus YHR079C, strain IRE1 (second series), stronger effect = lower value 0.978 | locus YHR079C, strain IRE1, stronger effect = lower value 0.955 | locus YHR094C, strain hxt1, stronger effect = lower value 0.972 | locus YHR129C, strain ARP1, stronger effect = lower value 0.999 | locus YHR142W, strain chs7, stronger effect = lower value 0.96 | locus YHR200W, strain rpn10, stronger effect = lower value 0.974 | locus YIL066C, strain RNR3, stronger effect = lower value 0.991 | locus YIL073C, strain SPO22, stronger effect = lower value 0.887 | locus YIL125W, strain kgd1, stronger effect = lower value 0.954 | locus YIR030C, strain dcg1, stronger effect = lower value 0.991 | locus YJL092W, strain hpr5, stronger effect = lower value 0.986 | locus YJL095W, strain BCK1 (second series), stronger effect = lower value 0.996 | locus YJL095W, strain BCK1, stronger effect = lower value 0.992 and 0.987 | locus YJL115W, strain asf1, stronger effect = lower value 0.971 | locus YJL129C, strain trk1, stronger effect = lower value 1.01 | locus YJL134W, strain LCB3, stronger effect = lower value 0.992 | locus YJL154C, strain vps35, stronger effect = lower value 0.986 | locus YJL164C, strain tpk1, stronger effect = lower value 0.988 | locus YJL166W, strain qcr8, stronger effect = lower value 0.999 | locus YJL168C, strain set2, stronger effect = lower value 0.984 | locus YJL187C, strain SWE1 (second series), stronger effect = lower value 0.983 | locus YJL187C, strain SWE1, stronger effect = lower value 0.99 | locus YJR043C, strain POL32, stronger effect = lower value 0.979

Reference: PubChem BioAssay AID1159580 (chemical genetic matrix, 2015)
